The test can be described thus: HDAC Secondary Assay for qHTS Assay for Epigenetic Modulators. The note with it: HeLa nuclear extract HDAC activity, fluorogenic substrate, 20 min; at 48 µM; stronger effect = lower value. From the text: NIH Molecular Libraries Screening Centers Network [MLSCN] NIH Chemical Genomics Center [NCGC] MLSCN Grant: 1 X01 MH079860-01 Assay Provider: Elisabeth D. Martinez, University of Texas SW Medical Center NCGC Assay Overview: This secondary assay characterizes selected actives identified in the qHTS of the Locus Derepression (LDR) assay (PubChem AID 597). The LDR assay detects the derepression of a GFP reporter that is stably integrated in a region of the genome of murine c127i mammary cells that is presumably silenced. Compounds that cause derepression of the locus to express GFP are identified by enumerating GFP positive cells using a laser-scanning microplate cytometer. […]
NCGC Assay Protocol Summary HeLa nuclear extracts and acetylated profluorescent substrate were incubated with vehicle, 0.5 uM TSA, or 48 uM indicated LDR compound for 20 min at ambient temperature and fluorescence was measured. Background-subtracted activity was expressed as a percent of uninhibited extract. […] For further details, see R.L. Johnson, W. Huang, A. Jadhav, C.P. Austin, J. Inglese, E.D. Martinez, A Quantitative High-Throughput Screen Identifies Potential Epigenetic Modulators of Gene Expression, Analytical Biochemistry (2007), doi: 10.1016/j.ab.2007.12.028
For orientation: In qHTS, concentration-response curves come from the screen itself.

Unmarked numbers belong to inactive results. No rule for the calls is given here.

The values below come from PubChem BioAssay AID1035 (National Center for Advancing Translational Sciences (NCATS), 2008).

For the compound `CN1CSC(=S)N(C)C1`, the remaining HDAC activity was 102%.
